In the library only some 7.4% were active in any assay of this set; here they are far more common.
Rab9 prom act: qHTS Assay for Rab9 Promoter Activators; Potency, µM (highest dose often 9.22 µM), for inactives: top-dose activation, negative = inhibition, most hits filed as activators; Huh7 Rab9 promoter-luciferase reporter, luminescence, 24 h; actives 2.8% (n = 320,000); further: % of control where 0% means no effect; nearly all actives have a fitted effect of over 60% in size
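Huh7 cells stably carrying a Rab9 promoter-luciferase reporter, 1500 cells per well in OP-MEM I with 10% FBS, treated with compound 24 hours at 37C. Luciferase activity read by luminescence after 10 minutes with Amplite reagent.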
FLuc modulator: qHTS profiling assay for firefly luciferase inhibitor/activator using purifed enzyme and Km concentrations of substrates (counterscreen for miR-21 project); Luciferin 4-monooxygenase (Photinus pyralis), P08659; purified FLuc, Km substrates, luminescence inhibition; Potency, µM (highest dose often 57.5 µM), for the others: at the top dose activity change, negative = inhibition, most hits filed as inhibitors; actives 6.9% (n = 360,000);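 further: plate controls were vehicle for no effect and reference inhibitor for full effect; nearly all actives have a fitted effect of over 55% in size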
Target sequence (P08659 whole entry, looked up): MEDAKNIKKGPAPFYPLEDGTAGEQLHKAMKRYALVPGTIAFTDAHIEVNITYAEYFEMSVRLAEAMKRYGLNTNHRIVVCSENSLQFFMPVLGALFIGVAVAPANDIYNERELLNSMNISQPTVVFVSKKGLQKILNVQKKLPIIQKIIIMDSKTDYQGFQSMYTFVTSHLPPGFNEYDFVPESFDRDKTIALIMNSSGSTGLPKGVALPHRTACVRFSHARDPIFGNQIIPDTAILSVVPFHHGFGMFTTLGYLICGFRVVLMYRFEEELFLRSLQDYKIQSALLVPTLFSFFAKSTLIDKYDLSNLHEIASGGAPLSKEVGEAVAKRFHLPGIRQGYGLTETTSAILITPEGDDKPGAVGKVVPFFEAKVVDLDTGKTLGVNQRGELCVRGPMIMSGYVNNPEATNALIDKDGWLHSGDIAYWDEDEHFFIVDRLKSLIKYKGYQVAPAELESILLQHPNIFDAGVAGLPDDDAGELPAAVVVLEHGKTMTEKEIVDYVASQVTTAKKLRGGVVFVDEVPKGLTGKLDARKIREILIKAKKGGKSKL
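Purified P. pyralis luciferase (10nM final) with 10uM D-luciferin and 10uM ATP (Km levels) in 50mM Tris acetate pH 7.5, 10mM Mg acetate, 0.01% Tween-20, 0.05% BSA; qHTS 6-point titration, ~60 µM downward; luminescence read.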
NPC1 promoter act: qHTS Assay for NPC1 Promoter Activators; Huh7 NPC1 promoter luciferase reporter, 24 h; Potency, µM (top dose mostly 9.22 µM), without a hit: at the top dose activation, usual class: activators; actives 2.4% (n = 320,000); further: % of control where 0% means no effect; nearly all actives have a fitted effect of over 60% in size
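Compounds in DMSO were transferred onto Huh7 NPC1-luciferase reporter cells pre-incubated 2 h; after 24 h at 37 °C, Amplite reagent was dispensed and luminescence recorded 10 min later.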
ELG1 genotoxic: qHTS screen for small molecules that induce genotoxicity in human embryonic kidney (HEK293T) cells expressing luciferase-tagged ELG1 | HEK293T ELG1-luciferase reporter, luminescence, 16 h | Potency, µM (highest dose often 46 µM), for the others: top-dose activity change, positive = activation, hits mostly activators | actives 1.3% (n = 330,000); further: % of control where 0% means no effect; nearly all actives have a fitted effect of over 60% in size
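Luminescence read-out: rising ELG1-luciferase signal, reflecting elevated ELG1 protein under genetic stress, flags genotoxic compounds. Cells were treated for 16 hr at 37 °C before ONE-Glo detection.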
SMN2 splice up: qHTS Assay for Enhancers of SMN2 Splice Variant Expression; HEK293 SMN2-luciferase splicing reporter, luminescence, 30-36 h; AID 1458, 2008; Potency, µM (highest dose often 46.1 µM), without a hit: at the top dose activity change, positive = activation, usual class: activators; actives 2.8% (n = 210,000); further: % of control where 0% means no effect; nearly all actives have a fitted effect of over 55% in size
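HEK293 cells carry an SMN2 […]–luciferase reporter in which exon 7 inclusion puts luciferase in frame. Cells were plated 10-12 h before compound addition, then incubated 30-36 h at 37C. ONE-Glo luminescence was read; sodium butyrate at 4.5 mM final served as control.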
* marks the source's active call; other numbers are inactive results; ? = inconclusive; . = no result shown; ! = a repeat was not active; [ ] = dose if it differs, or a comment. The call rests on the fitted dose curve; in most records, active means well fitted curve in the direction sought with a large enough effect; inconclusive means small, poorly fitted or top-dose-only effect, or another doubt; inactive means no such curve, though single readings can be large; an effect the other way counts as inactive or inconclusive. Potency means the concentration at half of the fitted maximal effect.

SMILES	Rab9 prom act	FLuc modulator	NPC1 promoter act	ELG1 genotoxic	SMN2 splice up
CCN(CCn1cccn1)C(=O)CCc1nnc(-c2ccccc2)o1	17.4%	?	9.0%	10.9%	.
CCn1c(SCC(=O)Nc2ccccc2F)nnc1-c1cnccn1	-0.9%	-2.7%	-1.9%	2.0%	.
COc1cccc(/C=C/C(=O)Nc2ccc(OC)nc2)c1	25.1%	10.7µM*	27.0%	6.2%	0.6%[1.84 µM]
COc1cc(-c2cc(C(=O)N3CCCCCC3)c3ccccc3n2)cc(OC)c1OC	-34.3%	-10.2%	-4.1%	1.3%	.
COc1ccc(OCC(=O)Nc2nnc(S(=O)(=O)N3CCCCCC3)s2)cc1	-1.1%	15.1µM*!	1.5%	-1.2%	.
CCCC1CCc2[nH]nc(C(=O)NN)c2C1 (stereo not drawn)	1.0%	-15.5%	-3.8%	7.8%	.
Cc1ccc(-n2c(C)cc(C3=NNC(=NC4CC4)SC3)c2C)cc1C	0.562µM*	1.35µM*	1.58µM*	?	?
COc1ccc(NC(=S)Nc2ccc(N(C)C(C)=O)cc2)cc1	5.3%	-3.2%	0.8%	-0.2%	-5.3%
CCc1cc2ccc(C)cc2nc1SCC(=O)NC1CCCC1	3.0%	-1.1%	-2.8%	0.1%	.
O=C(NCCc1ccc(Cl)cc1)c1cc2ccccn2n1	17.3%	-18.3%	2.9%	2.6%	.
COc1ccc(-n2cc(CNC3CCN(C)CC3)c(-c3cccc(F)c3)n2)cc1	-8.1%	-11.9%	-4.2%	8.2%	.
Cc1ccc(-n2nnc(-c3nccs3)n2)cc1	?	0.12µM*	?	0.231µM*	.
O=C(O)COc1ccccc1/C=N/NC(=O)CSc1nc2ccccc2n1Cc1ccccc1Cl	9.4%	0.4%	0.3%	0.4%	.
Cc1ccc(N2CC(NC(=O)c3cc4ccccc4o3)CC2=O)cc1 (stereo not drawn)	.	7.0%	.	.	.
COCC(=O)Nc1c(C(=O)Nc2ccc(C)cc2)oc2ccccc12	.	-8.2%	.	.	7.94µM*
O=C(c1cc2ccccc2o1)c1cccs1	2.82µM*	10.7µM*	3.55µM*	15.6%	?
O=C(c1cc(COc2c(F)cccc2F)on1)N1C[C@H]2CC[C@H]1C2	1.58µM*	12µM*	3.16µM*	11.6µM*	.
CCOc1ccc(CN2CCN(Cc3[nH]c4ccccc4c3C)CC2CCO)cc1 (stereo not drawn)	-0.1%	-1.4%	-4.3%	-6.0%	-21.0%
COc1ccc(/C=C2\CCn3c2nc2ccccc2c3=O)cc1OC	2.51µM*	8.49µM*	3.55µM*	?	.
Cc1ccc(O)c(C(=O)c2cnn(C(=O)COc3ccccc3C#N)c2)c1	1.0%	-1.4%	-3.4%	-8.9%	.
O=C(Nc1ccc2oc(-c3ccncc3)nc2c1)c1ccc2c(c1)OCO2	-7.2%	?	-1.7%	1.9%	.
COc1ccc(C(=O)/C=C/Nc2ccccn2)c(OC)c1	0.891µM*	3.38µM*	0.562µM*	1.83µM*	.
CCOc1ccc(NC(=O)c2ccc(NC(=O)c3ccc(CN4CCOCC4)cc3)cc2)cc1	-14.0%	-6.3%	-2.4%	?	.
CCOC(=O)CC(C(=O)OCC)C1CCCCC1=O (stereo not drawn)	.	.	.	.	19.3%
Cc1cc(C)c(CN2CCN(C(=O)Cn3cnc4c(OCc5ccccc5)ncnc43)CC2)c(C)c1	.	.	.	1.1%	.
SMILES	Rab9 prom act	FLuc modulator	NPC1 promoter act	ELG1 genotoxic	SMN2 splice up
COc1ccc(NC(=O)Nc2cccnc2)c(OC)c1	-2.0%	-10.2%	0.9%	2.8%	7.2%
O=C(O)CSCc1cn2cc(Cl)ccc2n1	-5.2%	-17.5%	-2.4%	-4.7%	18.5%
COc1cc(NC(=O)c2cccs2)c(C(=O)OCC(=O)c2cc(C)n(-c3ccc(F)cc3)c2C)cc1OC	-0.4%	9.53µM*	-0.4%	8.0%	-9.3%
Cc1c(CC(=O)NCCCC(=O)O)c(=O)oc2cc3oc4c(c3cc12)CCCC4	-3.5%	21.3µM*	0.3%	2.3%	.
CC(=O)Nc1c(C(=O)Nc2ccc3c(c2)OCO3)oc2ccccc12	2.51µM*	10.7µM*	2.82µM*	?	.
Cn1nnnc1SCc1cccc(CSc2nnnn2C)n1	5.4%	7.0%	0.6%	?	13.6%
O=C(c1ccc2oc(CCCc3ccccc3)nc2c1)N1CCCC1	1.78µM*	8.49µM*	3.16µM*	9.2µM*	.
O=C(Cn1c(COc2ccccc2)nc2ccccc21)Nc1cccc(Cl)c1	1.2%	-11.7%	-2.4%	11.3%	.
CCc1sc(C(=O)N2CCc3ccccc32)cc1C	0.355µM*	1.9µM*	1.12µM*	1.83µM*	8.91µM*
OCC1CCCN(C(=S)NCCc2ccccc2)C1 (stereo not drawn)	?	16.9µM*	3.16µM*	?	?
COc1ccc(-c2nc3ccccc3n2OCC(=O)O)cc1	19.0%	3.01µM*	8.6%	?	.
COc1ccc(C2C(C#N)=C(N)N(N(C)C)C3=C2C(=O)CC(C)(C)C3)cc1 (stereo not drawn)	0.6%	1.6%	0.2%	5.9%	.
C=CCOc1ccc(C2NC(=S)NC3=C2CCc2ccccc23)cc1 (stereo not drawn)	-11.0%	6.01µM*	1.3%	23.8%	.
Cc1nc2ccc(NC(=O)CCC3CCCC3)cc2s1	?	12µM*	?	?	.
Cn1cc(/C=N\NC(=O)c2cccs2)c2ccccc21	2.24µM*	?	?	11.2µM*	14.1µM*
Cc1ccc(NC(=O)CNCCCN2CCOCC2)cc1S(=O)(=O)N1CCCCC1	2.0%	0.6%	-2.0%	-8.0%	.
CCCC(=O)Nc1ccc2c(c1)nc(CCNC(=O)c1ccccc1)n2C	-3.6%	4.1%	1.5%	-1.5%	-1.7%
O=C1c2ccccc2C(=O)N1CCc1c[nH]c2ccccc12	3.55µM*	6.75µM*	?	?	.
O=C(N/N=C/c1ccc(O)c(O)c1)c1cc(-c2ccccc2)nc2ccccc12	0.4%	15.1µM*	-7.7%	2.7%	.
CCCCc1nc2cc(C(=O)N3CCN(c4nc(C)cnc4C)CC3)ccc2o1	?	15.1µM*	?	3.9%	.
O=C(Nc1nnc(-c2cccnc2)o1)c1ccccc1Cl	2.3%	-11.7%	3.3%	2.7%	-33.0%
COc1cc(/C=C2\NC(=S)NC2=O)ccc1OCc1cccc(C(=O)O)c1	17.4%	0.379µM*	18.7%	20.6µM*	.
O=C(COc1cc(Cl)c(Cl)cc1Cl)Nc1ccncc1	-5.2%	-16.5%	1.0%	3.1%	-1.0%
